# Results: PubChem BioAssay AID1117319 (Southern Research Institute, 2015)
# About 1,500 (0.58%) of roughly 260,000 compounds were called active. Another 5% or so got no clear call; they are omitted.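 The calls were made as follows: active = inhibition above a set limit at one or more doses, reproduced on every date tested; inconclusive = results disagree between test dates, or hit never tested in dose response; inactive = the rest.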 A selection follows. Entries with a potency or affinity are not part of this list.
# Target: Virion infectivity factor (Human immunodeficiency virus type 1 group M subtype B (isolate BH10)) + Virion infectivity factor (Human immunodeficiency virus type 1 group M subtype B (isolate BRU/LAI)) + Virion infectivity factor (Human immunodeficiency virus type 1 group M subtype B (isolate PCV12)) + Virion infectivity factor (Human immunodeficiency virus type 1 group M subtype B (isolate HXB2)) + DNA dC->dU-editing enzyme APOBEC-3G (Homo sapiens) (UniProt P69720+P69721+P69722+P69723+Q9HC16)
# Assay: inhibitors of Vif binding to APOBEC3G peptide, primary screen, biochemical, TR-FRET, GST-Vif 1-94, biotin-A3G peptide, dose response retest (AID 1117319);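 also: Vif residues 1-94 fused to GST binding biotinylated APOBEC3G peptide 110-148; 0% = full assay without inhibitor and 100% = GST in place of GST-Vif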
# Conditions: hits give high values
row,Compound,inhibition
1,CC1(C)CC(=O)C(C=NCCCN2CCOCC2)=C(O)C1,-5.25% (inactive)
2,CCc1cc2ccc(OC)cc2nc1SCC(=O)NNC(=O)c1ccco1,-10% (inactive)
3,Cc1ccc(NC(=S)N(CCCN2CCOCC2)Cc2ccco2)cc1C,-0.03% (inactive)
4,CN(C)c1ccc(/C=C2\C(=N)N3C(=NC2=O)Sc2cc(S(C)(=O)=O)ccc23)cc1,-44.5% (inactive)
5,COc1ccc(/C=C2/C(=N)N3C(=NC2=O)Sc2cc(S(C)(=O)=O)ccc23)cc1OC,-1.27% (inactive)
6,O=C(NCc1nnc(SCC(=O)N2CCc3ccccc32)o1)c1ccco1,1.79% (inactive)
7,Cc1cccc(NCC(=O)N/N=C\c2c[nH]c3ccccc23)c1,21.4% (inactive)
8,Cc1nc(N)sc1C(=O)N/N=C/c1cccnc1,3.64% (inactive)
9,Cc1cccc(Nc2ncc3c(n2)CC(c2ccco2)CC3=O)c1 (stereo not drawn),3.03% (inactive)
10,Cc1ccc(Nc2ncc3c(n2)CC(c2ccco2)CC3=O)c(C)c1 (stereo not drawn),18.1% (inactive)
11,O=C(CSc1nnnn1-c1ccccc1)Nc1ncc2c(n1)CC(c1ccccc1)CC2=O (stereo not drawn),2.52% (inactive)
12,CCC(=O)Nc1ncc2c(n1)CC(c1ccco1)CC2=O (stereo not drawn),31.8% (inactive)
13,CC(C(=O)NC1=NCCS1)(C(F)(F)F)C(F)(F)F,-4.2% (inactive)
14,COc1ccc(CCNC(=O)CCCc2ccccc2)cc1OC,1% (inactive)
15,Cc1ccc(C)c(OCC(=O)Nn2c(C)nc3ccccc3c2=O)c1,-5.76% (inactive)
16,C=CCn1c(C)c(C(C)=O)c(N2CCCC2)nc1=S,1.72% (inactive)
17,C=CCn1c(C)c(C(C)=O)c(N2CCOCC2)nc1=S,5.16% (inactive)
18,O=C(NCC1CCCO1)c1ccc2nc(N3CCCCC3)sc2c1 (stereo not drawn),1.36% (inactive)
19,CC(Oc1ccc(Br)cc1)C(=O)Nc1ccncc1 (stereo not drawn),-0.96% (inactive)
20,COc1ccc(CNC(=O)c2cc(=O)c3ccccc3o2)cc1,4.03% (inactive)
21,O=C(NNc1nc2c(F)cccc2s1)c1cc(=O)c2ccccc2o1,21.6% (inactive)
22,O=S(=O)(c1cccc(F)c1)N1CCN(C(=S)NCc2ccccc2)CC1,-4.04% (inactive)
23,O=C(OCc1csc(-c2ccccc2)n1)c1ccc(O)cc1,-8.63% (inactive)
24,O=C1c2ccccc2C(=O)N1CCCCON1C(=O)c2ccccc2C1=O,-9.96% (inactive)
25,O=C1c2ccccc2C(=O)N1CCCON1C(=O)c2ccccc2C1=O,-6.06% (inactive)
26,CCC(C)NC(=O)C(Cc1ccccc1)NS(=O)(=O)c1ccc2c(c1)CCC(=O)N2 (stereo not drawn),-0.93% (inactive)
27,CC(C)=CC(=O)NCc1c(Cl)cccc1-n1cccc1,-7.14% (inactive)
28,CCC(=O)NCc1c(Cl)cccc1-n1cccc1,-0.31% (inactive)
